VDR inhibitor – vitamin D3 receptor (human) inhibition; P11473; VDR-SRC2-3 peptide fluorescence polarization, 2 h; Potency, µM, hits mostly inhibitors; 400,000 compounds, 0.93% hits; AID 504847
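Fluorescence polarization assay measuring small-molecule disruption of VDR binding to the coregulator peptide SRC2-3. Compounds were pin-transferred (23 nl) into the reagent mix and incubated 2 h at room temperature before reading.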
TrxR1 inh – rat TrxR1 inhibition; O89049; recombinant rTrxR1, NADPH fluorescence consumption, selenite substrate; Potency, µM (highest dose often 114 µM), actives largely listed as inhibitors; 390,000 compounds, 1% hits; AID 588453; further: nearly all actives have a fitted effect of over 65% in size
Target sequence (O89049 whole entry, looked up): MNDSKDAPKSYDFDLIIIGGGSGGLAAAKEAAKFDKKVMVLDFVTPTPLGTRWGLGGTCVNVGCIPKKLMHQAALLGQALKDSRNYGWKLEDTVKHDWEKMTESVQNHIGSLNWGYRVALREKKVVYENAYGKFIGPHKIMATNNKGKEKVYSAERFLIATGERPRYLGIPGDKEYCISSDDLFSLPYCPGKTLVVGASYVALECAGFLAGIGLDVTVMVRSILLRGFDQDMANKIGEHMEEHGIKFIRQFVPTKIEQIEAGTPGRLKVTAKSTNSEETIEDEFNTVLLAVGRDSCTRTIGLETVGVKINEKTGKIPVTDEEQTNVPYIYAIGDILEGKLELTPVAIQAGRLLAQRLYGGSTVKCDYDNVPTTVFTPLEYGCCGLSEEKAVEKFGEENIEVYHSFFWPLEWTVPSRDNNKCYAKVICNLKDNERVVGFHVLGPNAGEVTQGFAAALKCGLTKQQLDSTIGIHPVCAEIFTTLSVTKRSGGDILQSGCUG
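Rat TrxR1 (90 nM in the dispensed reagent) was pre-reduced with 400 uM NADPH for 5 min at room temperature, then incubated with compound for 15 min. After 400 uM selenite was added, NADPH fluorescence (Ex 340/Em 450 nm) was followed for 8 min.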
TrxR1 substrate – substrates of rat thioredoxin reductase 1. purified TrxR1 substrate turnover, NADPH consumption readout. Potency, µM (titrated, usually from 114 µM). 390,000 compounds, 0.01% hits; further: nearly all actives have a fitted effect of over 50% in size
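Rat TrxR1, dispensed at 90 nM, was prereduced with 400 uM NADPH (final) for 5 min at ~22 deg C, then incubated with compound 15 min before 400 uM selenite. A first-read NADPH fluorescence drop versus no-compound background flagged substrates.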
Sfp PPTase inh – blocks B. subtilis Sfp PPTase activity; Q9F4F7; Biochemical Sfp PPTase activity, qHTS; Potency, µM, hits mostly inhibitors; 310,000 compounds, 3.5% hits; AID 1490;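 further: the enzyme is Sfp with the accession as filed and its product quenches rhodamine fluorescence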
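Fluorescence-quenching assay: 15 nM Sfp-PPTase preincubated 15 min at room temperature with compound, then 5 uM rhodamine-CoA and 12.5 uM BHQ-2-labelled YbbR peptide added. Fluorescence (ex 525/em 598 nm) read at start and after 30 min; difference gives rate.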
PLK1 PBD block – blocks phosphopeptide binding to human PLK1 polo-box domain; Plk1 PBD binding of FITC phosphopeptide, fluorescence polarization; AID 720504; Potency, µM, most hits filed as inhibitors; 360,000 compounds, 2.8% hits; P53350; further: series mostly up to about 57 µM; nearly all actives have a fitted effect of over 65% in size
mIDH1 inhibitor – blocks human mutant IDH1 R132H enzyme. AID 602179. Potency, µM (highest dose often 76.6 µM), hits mostly inhibitors. IDH1-R132H enzyme, NADPH consumption, diaphorase/resazurin fluorescence. 390,000 compounds, 0.093% hits. O75874; further: nearly all actives have a fitted effect of over 65% in size
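IDH1-R132H (0.5 ug/mL dispensed) in pH 7.5 Tris buffer was preincubated 30 min with compound, then given a substrate mix of 0.016 mM NADPH and 2 mM alpha-KG for 80 min at room temperature; remaining NADPH was read by diaphorase/resazurin fluorescence.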
Of the large screens only hits and unclear results are named; the others gave an inactive call. Shown are actives, neighbours in structure and some others; about 5.2% of the full set was active somewhere. The call rests on the fitted dose curve; in most records, active means well fitted curve in the direction sought with a large enough effect; inconclusive means small, poorly fitted or top-dose-only effect, or another doubt; inactive means no such curve, though single readings can be large; an effect the other way counts as inactive or inconclusive.

c1ccc(-c2nn3c(Cn4nnc5ccccc54)nnc3s2)cc1	PLK1 PBD block 13µM
COC(=O)CCC(=O)Nc1sc(C)c(C)c1C(N)=O	VDR inhibitor 50.1µM, Sfp PPTase inh 14.1µM, PLK1 PBD block 4.74µM
O=C(C1CC1)N(Cc1nc2ccccc2c(=O)[nH]1)Cc1cccs1	VDR inhibitor inconclusive, PLK1 PBD block 15µM
CN(C)c1ccc(NC(=S)NC(=O)/C=C/c2ccc(Cl)cc2)cc1	PLK1 PBD block inconclusive
COc1ccc(C(=O)NNC(=O)C(=O)Nc2ccc(C)c(Cl)c2)cc1	VDR inhibitor inconclusive, PLK1 PBD block 27µM
CC(=O)c1ccc(NC(=O)c2c(C)nn(-c3ccccc3)c2Cl)cc1	none
COc1cc2c3nnc(-c4ccccc4)c-3cn(Cc3ccccc3F)c2cc1OC	PLK1 PBD block 21.2µM
Oc1c(C(c2ccccc2)N2CCN(c3cccc(Cl)c3)CC2)sc2nc(-c3ccco3)nn12 (configuration not stated)	none (no result: Sfp PPTase inh, PLK1 PBD block)
Cc1sc2nc(Cc3ccccc3)[nH]c(=O)c2c1-c1ccccc1	none
COc1cc(OC)cc(C(=O)N[C@H](C(=O)OCC(=O)c2ccc3c(c2)NC(=O)CO3)C(C)C)c1	none
C[C@H](CO)N1C[C@H](C)[C@@H](CN(C)C(=O)CCCN(C)C)OCc2cn(nn2)CCCC1=O	none (no result: VDR inhibitor, TrxR1 inh, TrxR1 substrate, Sfp PPTase inh)
NS(=O)(=O)c1cccc(NC(=S)NCc2ccc3c(c2)OCO3)c1	PLK1 PBD block inconclusive
Cc1nc2nc(CCNS(=O)(=O)c3ccc(Cl)cc3)cn2nc1C	VDR inhibitor 89µM
COc1ccc(S(=O)(=O)O)cc1P(=O)(c1ccccc1)c1ccccc1	none
Cc1c(C(=O)N(Cc2ccc(N(C)C)cc2)CC2CCCO2)oc2ccc(Cl)cc12 (configuration not stated)	none (no result: Sfp PPTase inh, PLK1 PBD block)
O=C(CNC(=O)c1ccccc1)NCCc1ccc(O)c(O)c1	Sfp PPTase inh 50µM (no result: VDR inhibitor, TrxR1 inh, TrxR1 substrate, PLK1 PBD block, mIDH1 inhibitor)
COc1ccc(OC)c(C2=C/C(=C/c3ccccn3)C(=O)O2)c1	none
O=C(O)c1ccc2c(c1)C(=O)N([C@H](Cc1ccc(O)c(O)c1)C(=O)O)C2=O	Sfp PPTase inh 79.4µM (no result: VDR inhibitor, TrxR1 inh, TrxR1 substrate, PLK1 PBD block, mIDH1 inhibitor)
CCOC(=O)C1=C(O)c2ccccc2C(=O)/C1=C\c1ccc(CC)cc1	VDR inhibitor 3.5µM, TrxR1 inh 10µM, Sfp PPTase inh 2µM, PLK1 PBD block 3µM
C/[N+]([O-])=C\CC(=O)c1ccc(-c2ccccc2)cc1	PLK1 PBD block 21.2µM
C=CCn1c(O)c(N=NC(=O)CNC(=O)/C=C/c2ccco2)c2ccccc21	TrxR1 inh 14.1µM, Sfp PPTase inh inconclusive, PLK1 PBD block inconclusive
Cc1ccccc1Oc1cc(-n2ncc(Cl)c(Cl)c2=O)ncn1	VDR inhibitor inconclusive, TrxR1 inh 0.794µM, PLK1 PBD block 5.32µM
CCC(C)C1/C=C\CCCC(=O)N1Cc1ccc(C)cc1 (configuration not stated)	VDR inhibitor inconclusive (no result: TrxR1 inh, TrxR1 substrate, PLK1 PBD block, mIDH1 inhibitor)
Cc1ccc(C(CC(=O)N2CCOCC2)c2ccco2)cc1 (configuration not stated)	TrxR1 inh 44.7µM
CCOC(=O)c1c(C)n(-c2ccc(C)cc2)c2ccc(OCC(O)CNCC3CCCO3)cc12 (configuration not stated)	Sfp PPTase inh 45µM
O=C(NCCO)C(=O)Nc1cc2c3c(c1)CC(=O)N3CCC2	none
O=C(COc1ccccc1F)Nc1ccccc1C(=O)OCc1cc(=O)n2nc(C3CC3)sc2n1	none (no result: Sfp PPTase inh, PLK1 PBD block)
O=C(O)C1CCN(C(=O)CSc2nc3ccccc3s2)CC1	VDR inhibitor inconclusive, PLK1 PBD block 23.8µM
CCOc1ccccc1CNC(=O)Cn1nc(C)c2nn(-c3ccc(Cl)cc3)c(C)c2c1=O	none (no result: Sfp PPTase inh, PLK1 PBD block)
CCSC(=O)N1c2ccc(OC)cc2C=CC1C#N (configuration not stated)	none (no result: Sfp PPTase inh)
COc1ccc(-c2ccc(/C=C3/C(=N)N4C=CSC4=NC3=O)o2)c([N+](=O)[O-])c1	none
CCc1cc2c(=O)n(Cc3ccco3)c(SCC(=O)NCC3CCCO3)nc2s1 (configuration not stated)	none
CCCCNC(=O)C1CCN(Cc2ccccn2)CC1	Sfp PPTase inh 56µM, PLK1 PBD block inconclusive
O=S(=O)(O)c1ccc(O)c2cc(Nc3ccccc3)ccc12	VDR inhibitor inconclusive, TrxR1 inh inconclusive, PLK1 PBD block 4.7µM (no result: Sfp PPTase inh)
CCOC(=O)c1cccc(Nc2nc(C(=O)OCC)nc3ccccc23)c1	none (no result: Sfp PPTase inh, PLK1 PBD block)
C=CCN(CC=C)CC(O)CN(c1cc([N+](=O)[O-])ccc1OC)S(=O)(=O)c1ccccc1 (configuration not stated)	Sfp PPTase inh 79µM
O=C(CS(=O)(=O)c1ccccc1)Nc1nnc(Cc2ccccc2)s1	Sfp PPTase inh 45µM, PLK1 PBD block 13µM
CCc1cc2c(=O)n(Cc3ccco3)c(SCC(=O)N(C)C3CCS(=O)(=O)C3)nc2s1 (configuration not stated)	VDR inhibitor inconclusive, TrxR1 inh inconclusive, Sfp PPTase inh 7.9µM, PLK1 PBD block inconclusive
O=C(OCc1nc(-c2ccccc2)oc1COC(=O)c1ccco1)c1ccco1	TrxR1 inh 3.2µM
NCCCCCN	none (no result: TrxR1 inh, TrxR1 substrate, PLK1 PBD block, mIDH1 inhibitor)
Cc1nc2cnc(N3CCNCC3)nc2n(CCC#N)c1=O	none (no result: TrxR1 inh, TrxR1 substrate, PLK1 PBD block, mIDH1 inhibitor)
COc1ccccc1Nc1ccc2c(O)cc(S(=O)(=O)O)cc2c1	VDR inhibitor inconclusive, TrxR1 inh inconclusive, PLK1 PBD block 11µM (no result: Sfp PPTase inh)
CCOc1ccc(CNC(=O)CCS(=O)(=O)c2cc3c4c(c2)CCN4C(=O)CC3)cc1	none (no result: Sfp PPTase inh, PLK1 PBD block)
O=C(CSc1nc2ccccc2s1)N1CCCCC1	PLK1 PBD block 15µM
Cc1ccc2c(c1)-c1onc(C(=O)N3CCN(c4cc(Cl)ccc4C)CC3)c1CO2	none (no result: Sfp PPTase inh, PLK1 PBD block)
CCOC(=O)C1=C(Cc2ccc(C)cc2)C(=O)c2ccccc2C1=O	Sfp PPTase inh 7.9µM (no result: VDR inhibitor, TrxR1 inh, TrxR1 substrate, PLK1 PBD block, mIDH1 inhibitor)
CCOCCCNC(=O)c1ccc2c(=O)n(CCCOCC)c(=S)[nH]c2c1	none
COc1ccccc1NC(=O)CN1C(=O)COc2ccc(S(=O)(=O)N3CCCCCC3)cc21	PLK1 PBD block 29.9µM
CC(C)N1C(=O)C2C(c3ccccc3O)NC(C)(C(=O)O)C2C1=O (configuration not stated)	Sfp PPTase inh 20µM
Cc1nc([N+](=O)[O-])c(Sc2nc3ccccc3[nH]2)n1Cc1ccccc1	TrxR1 inh 3.5µM
CN(Cc1ccccc1)c1ccc(C(=O)O)cc1[N+](=O)[O-]	none
COc1cccc(NC(=O)C2CCN(S(=O)(=O)c3ccc4c(c3)NC(=O)CO4)CC2)c1	VDR inhibitor inconclusive, PLK1 PBD block 21µM
CCN(CC)CCn1c2ccccc2c2n[nH]c(=S)nc21	Sfp PPTase inh 28.2µM, PLK1 PBD block inconclusive
Nc1nc2c(s1)C(=O)CC(c1ccccc1)C2 (configuration not stated)	Sfp PPTase inh 44.7µM
O=C(CSc1ncccn1)N/N=C/c1cccc([N+](=O)[O-])c1	none
COc1cc2c3nnc(-c4ccc(F)cc4)c-3cn(Cc3ccccc3F)c2cc1OC	Sfp PPTase inh inconclusive, PLK1 PBD block inconclusive
CCC(C)C(=O)N1c2ccccc2C(=C2SC(C(=O)OC)=C(C(=O)OC)S2)C(=S)C1(C)C (configuration not stated)	Sfp PPTase inh 50.1µM
O=C(O)c1cc(S(=O)(=O)N2CCOCC2)c[nH]1	none (no result: Sfp PPTase inh)
O=C(CN1C(=O)/C(=C/c2ccccc2F)SC1=S)NC1C=CS(=O)(=O)C1 (configuration not stated)	Sfp PPTase inh 22µM
C=CCn1c(SCc2nc3ccccc3c(=O)[nH]2)nc2scc(C3CC3)c2c1=O	Sfp PPTase inh 56µM
